Bioassay records: PubChem, National Center for Advancing Translational Sciences (NCATS)
Rows were chosen to be rich in hits. Some 20% of all compounds tested hit in one or more screens of this group.
HCMV inh: blocks human cytomegalovirus replication. HFF cells, HCMV-luciferase reporter, 72 h; hits give low values. activity change, negative = inhibition, % at 57.5 µM. actives 4.5% (n = 410,000). AID 1259415; in the data active = activity change below about -60%; inconclusive = no clear call, values can overlap the other calls; inactive = above about -39%
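Inhibition of viral replication was scored as loss of reporter luminescence in HFFs infected with HCMV-luciferase (MOI 1 PFU/cell) for 72 h; compounds tested at 2 doses, normalized to buffer and Salinomycin controls.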
Pf growth 96h: inhibits malaria parasite growth, 96 h | P. falciparum luciferase reporter growth, 96 h | Potency, µM (top dose mostly 28.7 µM), hits mostly inhibitors | actives 6.9% (n = 320,000) | AID 504834
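Plates of compound plus infected erythrocytes (2% hematocrit, 0.05% parasitemia final) incubate 96 hours, 37 C, 5% CO2. Detection reagent added; reduced luminescence from the parasites' luciferase reporter flags inhibition.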
Pf growth 48h: P. falciparum growth inhibition at 48 hours (one generation). actives 5.9% (n = 310,000). Potency, µM (highest dose often 28.7 µM), usual class: inhibitors. P. falciparum luciferase growth in erythrocytes, 48 h. AID 504832
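Compounds are pin-transferred into medium, infected erythrocytes (2% hematocrit, 0.1% parasitemia final) are added, and plates sit one parasite generation at 37 C in 5% CO2. Detection reagent is then added and luminescence measured.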
Shiga toxin inh: Shiga toxin inhibition. Vero cells, Shiga toxin protein synthesis inhibition reporter. inhibition, % at 38.7 µM. actives 9.2% (n = 290,000); in the data active = inhibition mostly above about 28%, no sharp cut-off; inactive = mostly below about 43%
CHX counter: counter-screen hit for Shiga toxin inhibitors, cycloheximide. AID 2314. actives 12% (n = 300,000). max response, %. cell reporter, cycloheximide protein synthesis inhibition counterscreen; in the data active = max response mostly above about 13%, no sharp cut-off; inactive = mostly below about 14%; also: read at 38.3 µM for the half of the compounds with a filed dose
Each line names hits and unclear results; the compound was inactive in the other large screens. Unless noted, calls follow the shape of the dose curve; as a rule, active = well fitted inhibition curve with a large enough effect; inconclusive = small, poorly fitted or top-dose-only effect, or another doubt; inactive = no such curve, though single readings can be large or run the other way.

COc1cc(NS(=O)(=O)c2cc(Br)cc3c2N(C(=O)C2CC2)CC3)cc(OC)c1	none (no result: Pf growth 96h, Pf growth 48h, Shiga toxin inh, CHX counter)
CCc1cccc(NS(=O)(=O)c2ccc3c(c2)N(C)CCO3)c1	none
CCc1cccc(CC)c1NC(=O)C(CC)Sc1nc2ccncc2[nH]1 (centres undefined)	none
c1ccc2nc(-c3nccs3)ccc2c1	Shiga toxin inh 96, CHX counter 28
CC(C)OP(=O)(c1ccc(N(C)C)cc1)C(O)c1ccc(N(C)C)cc1 (centres undefined)	none
CCOC(=O)C1CCN(C2CCN(Cc3nc(-c4ccccc4)no3)CC2)CC1	Pf growth 96h 1.5µM
CCOc1ccc2nc(NC(=O)CSc3nc(SC)ns3)sc2c1	Pf growth 48h inconclusive, Shiga toxin inh 70, CHX counter 55
CCN1CCSc2ccc(C(=O)NCc3cccc(F)c3)cc21	none
Cc1ccc(SCC(=O)OCC(=O)NC2CCCCCC2)cc1	none
COc1ccc(CC(=O)Nc2ccccc2C(C)=O)cc1S(=O)(=O)N1CCOCC1	Pf growth 96h inconclusive, Pf growth 48h inconclusive (no result: Shiga toxin inh, CHX counter)
Cc1cnn(-c2ccc3nnc(-c4ccc(Br)cc4)n3n2)c1	none
Cc1ccc2nc(C)c3c(c2c1)OC(C(C)(Cl)Br)C3 (centres undefined)	Pf growth 96h inconclusive, Pf growth 48h 13.1µM
CSc1ccccc1CNC(=O)C1(C)CCCN1CC(C)C (centres undefined)	none (no result: Pf growth 96h, Pf growth 48h, Shiga toxin inh, CHX counter)
S=C(NCCc1ccc(Cl)cc1)NCc1ccccc1	Pf growth 96h inconclusive (no result: HCMV inh)
Cc1cc(=O)[nH]c(SCC(=O)c2ccc(C(C)C)cc2)n1	Shiga toxin inh 32, CHX counter 34
Brc1ccc(/C=N/Nc2ccccc2)cc1	Shiga toxin inh 59.7, CHX counter 42.9
CCOc1cc(CNn2cnnc2)cc(Br)c1OCC(=O)NC1CCCCC1	Pf growth 96h 9.3µM, Pf growth 48h inconclusive
C=CCn1c(SCc2cc(=O)n3cc(C)ccc3n2)nnc1-c1ccc(F)cc1	HCMV inh inconclusive, Pf growth 96h 5.2µM
Cc1cc(NC(=O)CCl)n(-c2nc3ccccc3s2)n1	none
O=C(NCCc1ccc(F)cc1)Nc1ccc([N+](=O)[O-])cc1	Pf growth 48h inconclusive, CHX counter 21
COc1cc(/C=C2/SC(=Nc3ccc(O)cc3)NC2=O)cc(OC)c1O	Pf growth 96h 1.9µM, Pf growth 48h 3.7µM
S=C(NCCc1ccccc1)Nc1cnc2ccccc2c1	HCMV inh -63, Shiga toxin inh 61, CHX counter 31
O=C(CSc1nccc(=O)[nH]1)NC1CCCCCC1	none (no result: Pf growth 96h, Pf growth 48h, Shiga toxin inh, CHX counter)
Cc1nc(CC(C)C)cc(C(=O)N2CCCC(CNS(=O)(=O)c3cccs3)C2)n1 (centres undefined)	Pf growth 96h 8.3µM
N#C/C(=N\Nc1ccc([N+](=O)[O-])cc1)C(N)=S	HCMV inh -95, Pf growth 96h inconclusive, Shiga toxin inh 88, CHX counter 41
OCC1(CCc2ccccc2)CCN(Cc2ccc(OC(F)F)cc2)CC1	Pf growth 96h 13µM
Cc1ccc(NC(=O)CC2SCCNC2=O)cc1[N+](=O)[O-] (centres undefined)	CHX counter 15.7
Cn1ccnc1SCC(=O)c1ccc(OC(F)F)cc1	Shiga toxin inh 78, CHX counter 33
CCOc1cccc2cc(-c3nnc(NCc4ccco4)s3)c(=O)oc12	Pf growth 96h inconclusive, Shiga toxin inh 40.4
COc1ccc2c(CSc3nnc(-c4cccnc4)n3-c3ccccc3F)cc(=O)oc2c1	Pf growth 96h 6.6µM, Pf growth 48h inconclusive
Cc1ccccc1-c1nc2scc(CCNS(=O)(=O)c3ccccc3)n2n1	none (no result: Pf growth 96h, Pf growth 48h, Shiga toxin inh, CHX counter)
COc1cc(OC)cc(C(=O)N[C@H](C(=O)OCC(=O)Nc2sccc2C#N)C(C)C)c1	none
CCN(CC(=O)Nc1c(C(=O)OC)[nH]c2ccccc12)c1ccc2c(c1)OCO2	Pf growth 96h inconclusive, Pf growth 48h 10.4µM
O=C(CCNC(=O)Cn1ccc2ccccc2c1=O)NCCN1CCN(c2cccc(Cl)c2)CC1	none
O=C(N/N=C/C=C/c1ccco1)c1cccnc1	none (no result: Pf growth 96h)
O=C(O)c1ccccc1-c1ccc(C=C2C(=O)N(c3ccccc3)C(=S)N(c3ccccc3)C2=O)o1	Pf growth 96h 11.7µM (no result: Shiga toxin inh)
C/C(=N\NC(=O)c1ccncc1)C12CC3CC(CC(C3)C1)C2	none
